In all, about 310,000 compounds went through this assay and about 14,000 (4.5%) showed an effect of 50% or more. Effects have a minus sign here. The sample as a whole holds a higher share of strong results than the screen did.
Each compound was assayed against human ether-à-go-go-related gene (hERG) potassium channel (human, UniProt Q12809) (assay: primary screen, population patch clamp on CHO cells stably expressing hERG; higher = less effect of the substance).
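Further: peak tail current of the secondary pulse compared with the same well before compound.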

Sequence of human ether-à-go-go-related gene (hERG) potassium channel (Q12809 whole entry, looked up): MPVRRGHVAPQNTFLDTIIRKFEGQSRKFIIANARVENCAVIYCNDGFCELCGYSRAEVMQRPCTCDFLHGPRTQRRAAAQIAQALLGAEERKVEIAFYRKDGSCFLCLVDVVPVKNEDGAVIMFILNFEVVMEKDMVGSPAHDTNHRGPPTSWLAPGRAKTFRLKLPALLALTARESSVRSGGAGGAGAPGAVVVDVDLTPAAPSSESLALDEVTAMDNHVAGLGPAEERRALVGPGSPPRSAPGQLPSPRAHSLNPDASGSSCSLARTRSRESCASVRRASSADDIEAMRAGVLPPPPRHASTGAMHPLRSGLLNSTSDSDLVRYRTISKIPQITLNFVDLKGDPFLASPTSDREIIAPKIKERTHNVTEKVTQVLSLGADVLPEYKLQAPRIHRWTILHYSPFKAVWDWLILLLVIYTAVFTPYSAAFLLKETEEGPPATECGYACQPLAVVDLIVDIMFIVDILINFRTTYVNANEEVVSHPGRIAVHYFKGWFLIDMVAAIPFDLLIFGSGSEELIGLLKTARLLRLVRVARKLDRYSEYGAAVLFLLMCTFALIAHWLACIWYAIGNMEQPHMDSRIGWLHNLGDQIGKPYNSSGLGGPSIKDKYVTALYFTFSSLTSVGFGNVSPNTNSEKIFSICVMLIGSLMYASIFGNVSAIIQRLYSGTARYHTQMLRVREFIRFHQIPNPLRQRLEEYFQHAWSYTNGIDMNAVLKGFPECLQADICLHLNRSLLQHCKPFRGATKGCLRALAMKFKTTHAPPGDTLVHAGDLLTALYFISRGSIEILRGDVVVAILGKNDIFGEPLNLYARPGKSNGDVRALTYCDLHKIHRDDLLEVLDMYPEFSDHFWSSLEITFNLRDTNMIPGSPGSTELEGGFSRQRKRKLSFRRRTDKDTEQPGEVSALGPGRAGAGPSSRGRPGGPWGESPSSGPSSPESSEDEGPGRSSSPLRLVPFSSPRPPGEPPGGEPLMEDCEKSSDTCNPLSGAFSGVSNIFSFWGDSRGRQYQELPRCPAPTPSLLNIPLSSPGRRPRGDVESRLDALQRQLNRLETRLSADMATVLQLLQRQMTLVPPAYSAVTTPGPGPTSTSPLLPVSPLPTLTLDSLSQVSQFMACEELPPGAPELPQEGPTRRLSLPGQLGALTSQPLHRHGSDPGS

Compound	hERG current change (%, negative = inhibition) at 10uM [%]
COc1ccc(C(CNC(=O)c2oc3ccccc3c2C)N2CCCC2)cc1 (stereo not drawn)	-43.8
COc1ccc(S(=O)(=O)N2CCCCC2)cc1NC(=O)c1cccs1	32.3
COc1ccc(Nc2nc(Nc3ccc(OC)cc3OC)nc(N3CCN(C)CC3)n2)c(OC)c1	-22.6
CCCSCCCNC(=O)CN1C(=O)COc2ccc(S(=O)(=O)N3CCCC3)cc21	2.87
COC(CNC(=O)[C@H](CSCc1ccccc1)N1Cc2ccccc2C1=O)OC	-3.49
Cc1ccc(Sc2cc(C(=O)NCCCN(C)C)c3ccccc3n2)cc1	-56.5
COc1cnc(-c2ccccn2)nc1Oc1ccc(C(C)(C)C)cc1	-2.72
C=CCNC(=O)CN1CCC(n2nnc3cc(C(F)(F)F)ccc32)CC1	-50.7
O=C(NCCC(=O)N1CCN(c2ncccn2)CC1)c1ccccc1	11.6
CCCc1[nH]n(-c2nc3ccccc3s2)c(=O)c1C=NCCCOC	-57.2
COCCCNCC1C(Oc2ccc(Cl)cc2)C(=O)N1c1ccccc1C (stereo not drawn)	-8.54
CCOc1ccc2nc(NCCNC(=O)C(C)(C)C)c(C)cc2c1	-46.1
CCCn1c(=O)c(C(=O)NNS(=O)(=O)c2ccc(NC(=O)OC)cc2)c(O)c2ccccc21	9.85
Cc1c(C)c2ccc(OCC(=O)NCCN3CCOCC3)c(C)c2oc1=O	1.61
O=C(Nc1ccccc1)N(Cc1cccnc1)Cc1ccco1	-32.9
CCOc1ccc(OCc2cccc(C(=O)N3CCCC3)c2)cc1	-11.6
O=C(CN1C(=O)C2C3c4ccccc4C(c4ccccc43)C2C1=O)Nc1cccc(C(=O)O)c1 (stereo not drawn)	-10.3
Nc1c(/C=C2\C=Nc3ccccc32)c(=O)nc2sc(CC(=O)N3CCOCC3)nn12	17.2
O=C(CNC1CCCCCC1)Nc1ccc(S(=O)(=O)NC2CC2)cc1	1.98
CC(C)=C1C2CCC1C(C(=O)Nc1sc(C)c(-c3ccc(C(C)C)cc3)c1C(N)=O)C2C(=O)O (stereo not drawn)	-22.5
COCCCN1CCN(C2Cc3ccccc3Sc3ccc(Cl)cc32)CC1.O=C(O)/C=C\C(=O)O (stereo not drawn)	-73.5
CCOC(=O)Cc1csc(NC(=O)COc2ccc3c(c2)CCC3)n1	-1.14
COc1ccc(N2CC(C(=O)Nc3ccc([N+](=O)[O-])cc3Br)CC2=O)cc1 (stereo not drawn)	-69
O=C(NCc1ccc(N2CCCC2=O)cc1)c1cccc(Cl)c1	1.27

Compound	hERG current change (%, negative = inhibition) at 10uM [%]
COc1ccc(Cn2c(CCC(=O)Nc3ccccc3)nc3cccnc32)cc1	-9.7
Cc1cc(C)c(NC(=O)CN(C)C(C)C(=O)N2CCc3ccccc32)c(C)c1 (stereo not drawn)	-50.3
COc1ccccc1NC(=O)N1CCN(c2cccc(C(F)(F)F)c2)CC1	-76.6
CCC(C)c1ccc(S(=O)(=O)N2CCN(c3ccccn3)CC2)cc1 (stereo not drawn)	24.6
CN1CCC(O)(c2ccc(Cl)cc2)C(C(=O)c2ccc(Cl)cc2)C1 (stereo not drawn)	-67.7
Cc1csc(SCC(=O)Nc2sccc2C#N)n1	-0.612
O=C(CSc1ccc2nnc(-c3ccc(F)cc3)n2n1)N1CCCc2ccccc21	-16
Cc1ccc(C(=O)C2CCN(CC(=O)Nc3ccc(N(C)C)cc3)CC2)cc1	-36.4
O=C(O)C(=O)O.O=C(c1ccncc1)N1CCN(C2CCCCC2)CC1	-23.4
Cc1c(CCOC(=O)c2cc([N+](=O)[O-])cc([N+](=O)[O-])c2)sc[n+]1CCCCS(=O)(=O)[O-]	23.4
COC(=O)c1coc(-c2ccc(OC)cc2)c1C(=O)OC	13.8
CCOC(=O)N1CCN(C(=O)Cn2c(C)cc3ccccc3c2=O)CC1	3.68
Nc1cc(N)nc(SCC(=O)Nc2ccc3c(c2)OCCCO3)n1	8.03
CC(OC(=O)c1nc(-c2ccccc2)n(-c2ccccc2)n1)C(=O)Nc1cc(Cl)cc(Cl)c1 (stereo not drawn)	-6.35
CS(=O)(=O)c1ccc(N2CCN(S(=O)(=O)c3cccs3)CC2)c([N+](=O)[O-])c1	-67.1
Cc1ccc(N(CC2CO2)S(=O)(=O)c2ccc(C)cc2)cc1 (stereo not drawn)	-5.18
CCCCCC/C=C/c1ccc([C@H]2[C@H]3C=CC[C@@H](C)[C@@H]3C(=O)N2Cc2ccccc2)c(F)c1	4.76
COC(=O)c1ccc(CN2CCC(CO)(Cc3cccc(OC)c3)CC2)cc1	-66.1
Cc1cc(C)cc(NC(=S)N(CCN(C)C)Cc2cccs2)c1	-25.1
Cc1c(N)c(C(C)(C)C)cc(C(C)(C)C)c1[N+](=O)[O-]	0.751
CCn1c(SCC(=O)N2CCN(c3ccc(F)cc3)CC2)nc2ccccc2c1=O	-45.2
c1ccc(-n2nnnc2Oc2ccc(-n3ccnc3)cc2)cc1	-54
C/C(=N\NC(=O)c1ccc(NS(=O)(=O)c2cccs2)cc1)c1ccc(O)cc1O	-0.956
CC1(c2nnc(Cc3ccccc3)o2)CC(c2cccc([N+](=O)[O-])c2)=NO1 (stereo not drawn)	-7.45

Source: article PMC4336329 (PLoS ONE, 2015)
